Our source for the growth values is PubChem BioAssay (NCI).

Several values for one entry are separate records, joined by “and”; a condition that tells them apart may be missing. Identical values can stand only once. This is part of a sample that, as a whole, favours compounds with a hit. Of some 83,000 tested, about 20% had one in any assay.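 Growth was measured after 48 h exposure to one concentration of compound in 96-well plates. Values under 10 count as active.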 Activity calls are given as the source filed them.

Some test systems named below: SK-MEL-2 melanoma; EKVX NSCLC; SN12C renal; UO-31 renal; ACHN renal; CAKI-1 renal; CCRF-CEM leukemia; MOLT-4 leukemia; A498 renal; TK-10 renal.
Holding throughout (assay): NCI-60 one-dose screen, 48 h (100 = growth as untreated, 0 = no growth, -100 = all killed)
Holding throughout (conditions): 10 µM unless noted

Turning to `CC1=CC(=O)C=CC1=Nc1ccc(N(C)C)cc1`, the growth is 44.6% (inactive) with SK-MEL-2 melanoma; -44.9% (active) in the assay with EKVX NSCLC; 90.6% (inactive) and 46.4% (inactive) in the assay on SN12C renal; 65.6% (inactive) and 50.7% (inactive) in the assay on UO-31 renal; 96.6% (inactive) and 55.3% (inactive) in the assay with ACHN renal; 87.1% (inactive) and 67.3% (inactive) in the assay with CAKI-1 renal. The growth in the assay with CCRF-CEM leukemia was -28.7% (active); in the assay on MOLT-4 leukemia, 50.4% (inactive) and 12% (inactive).
In the case of `Nc1nc(-c2ccccn2)cc(-c2cc(-c3ccccn3)nc(N)n2)n1`, the growth in the assay on SK-MEL-2 melanoma was 112% (inactive); in the assay on EKVX NSCLC it was 102% (inactive); in the assay with SN12C renal, 108% (inactive); with UO-31 renal it was 91.1% (inactive); in the assay on ACHN renal, 110% (inactive); with CAKI-1 renal, 96.7% (inactive). Further, the growth in the assay on A498 renal is 156% (inactive); in the assay on CCRF-CEM leukemia, 101% (inactive); with MOLT-4 leukemia, 106% (inactive).
Turning to `CC(O)CCNC(c1ccccc1)C(O)c1ccccc1` (stereo not drawn), the growth was 99.4% (inactive) in the assay on SK-MEL-2 melanoma; 115% (inactive) in the assay with EKVX NSCLC; 108% (inactive) in the assay on SN12C renal; 92.9% (inactive) in the assay with UO-31 renal; 109% (inactive) with ACHN renal; 104% (inactive) in the assay with CAKI-1 renal. For the same molecule, the growth was 103% (inactive) in the assay with A498 renal, 93.7% (inactive) in the assay on CCRF-CEM leukemia and 102% (inactive) in the assay with MOLT-4 leukemia.
For `CS(=O)(=O)OCC1NC(=O)C(COS(C)(=O)=O)NC1=O` (stereo not drawn), the growth in the assay with SK-MEL-2 melanoma was 75.4% (inactive) and 89.1% (inactive); in the assay on EKVX NSCLC, 98.9% (inactive) and 89.2% (inactive); with SN12C renal it was 108% (inactive) and 111% (inactive); in the assay with UO-31 renal, 91.7% (inactive) and 94.1% (inactive); in the assay with ACHN renal it was 93.7% (inactive) and 85.9% (inactive); in the assay with CAKI-1 renal it was 97% (inactive) and 91.3% (inactive). In addition, the growth in the assay on CCRF-CEM leukemia is 82.4% (inactive) and 74.2% (inactive); in the assay with MOLT-4 leukemia, 91.6% (inactive) and 69% (inactive).
Regarding `CC(=O)Nc1ccc(OC(C)=O)cc1`, the growth with SK-MEL-2 melanoma was -16.6% (active) and 111% (inactive); with EKVX NSCLC, 49.5% (inactive) and 99.5% (inactive); with SN12C renal, 20.2% (inactive) and 102% (inactive); in the assay with UO-31 renal, 21.8% (inactive) and 98.6% (inactive); with ACHN renal, 26.8% (inactive) and 110% (inactive); in the assay with CAKI-1 renal, 17.8% (inactive) and 98.8% (inactive). Besides, the growth is -40.5% (active) and 65.6% (inactive) with A498 renal; 6.69% (active) and 106% (inactive) in the assay with CCRF-CEM leukemia; 15.2% (inactive) and 117% (inactive) in the assay on MOLT-4 leukemia.
As for `COc1cc([C@@H]2c3cc4c(cc3[C@H](O)[C@H]3COC(=O)[C@@H]23)OCO4)cc(OC)c1OC`, the growth is -23.7% (active) with SK-MEL-2 melanoma; 28.6% (inactive) and 35.4% (inactive) with EKVX NSCLC; 20.6% (inactive) and 33% (inactive) with SN12C renal; 23.3% (inactive) and 36.9% (inactive) with UO-31 renal; 25.2% (inactive) and 31.8% (inactive) with ACHN renal; 22.9% (inactive) and 8.72% (active) in the assay with CAKI-1 renal. For the same molecule, the growth was 17.4% (inactive) and 0.767% (active) in the assay on CCRF-CEM leukemia; 13.5% (inactive) and 4.58% (active) in the assay on MOLT-4 leukemia.
Take `O=C(O)C1CSCN1` (stereo not drawn): the growth in the assay on SK-MEL-2 melanoma is 110% (inactive) and 84.4% (inactive); in the assay with EKVX NSCLC it was 102% (inactive) and 101% (inactive); in the assay on SN12C renal, 100% (inactive); with UO-31 renal it was 81.3% (inactive) and 88.6% (inactive); in the assay with TK-10 renal it was 103% (inactive) and 109% (inactive); with ACHN renal, 101% (inactive) and 97.9% (inactive). Also, the growth in the assay with CAKI-1 renal was 92.9% (inactive) and 91.4% (inactive); with CCRF-CEM leukemia, 100% (inactive) and 121% (inactive); with MOLT-4 leukemia, 75.9% (inactive) and 106% (inactive).
For the molecule `COCCNC(C)=O`, the growth in the assay with SK-MEL-2 melanoma was 105% (inactive); in the assay with EKVX NSCLC it was 105% (inactive); in the assay with SN12C renal, 97.7% (inactive); in the assay with UO-31 renal it was 98.2% (inactive); in the assay on ACHN renal, 110% (inactive); with CAKI-1 renal, 98.5% (inactive). Further, the growth is 89.6% (inactive) with A498 renal, 113% (inactive) in the assay with CCRF-CEM leukemia and 119% (inactive) in the assay on MOLT-4 leukemia.
As to `CC(CN(C)C)CN1c2ccccc2Sc2ccccc21` (stereo not drawn), the growth in the assay on SK-MEL-2 melanoma was 91.3% (inactive) and 103% (inactive); with EKVX NSCLC, 83% (inactive) and 104% (inactive) and 73.8% (inactive); in the assay on SN12C renal, 65% (inactive) and 85.2% (inactive) and 80.5% (inactive); with UO-31 renal, 51.7% (inactive) and 77.9% (inactive) and 71.7% (inactive); in the assay with ACHN renal, 76.1% (inactive) and 92.2% (inactive) and 85.9% (inactive); in the assay on CAKI-1 renal, 62.3% (inactive) and 69.6% (inactive). The growth in the assay on A498 renal was 108% (inactive) and 95% (inactive) and 82.6% (inactive); in the assay with CCRF-CEM leukemia, 82.1% (inactive) and 85.3% (inactive) and 77.6% (inactive); with MOLT-4 leukemia it was 75.7% (inactive) and 100% (inactive) and 76.7% (inactive).
On to `OCc1ccccc1F`, for which the growth in the assay with SK-MEL-2 melanoma is 26.3% (inactive); in the assay with EKVX NSCLC, 110% (inactive); in the assay with SN12C renal, 84.5% (inactive); with UO-31 renal it was 84.7% (inactive); in the assay on ACHN renal it was 6.49% (active); in the assay on CAKI-1 renal, 18.7% (inactive). The growth was 98.5% (inactive) in the assay with A498 renal, 83.9% (inactive) in the assay with CCRF-CEM leukemia and 91.8% (inactive) with MOLT-4 leukemia.
Take `COCCCNC1=C(C#N)C(=O)NC(c2cccs2)S1` (stereo not drawn): the growth with SK-MEL-2 melanoma was 119% (inactive); with EKVX NSCLC, 84% (inactive); in the assay on SN12C renal, 93% (inactive); in the assay on UO-31 renal, 76.3% (inactive); with ACHN renal, 97.5% (inactive); with CAKI-1 renal, 92.7% (inactive). The growth with CCRF-CEM leukemia is 114% (inactive); in the assay on MOLT-4 leukemia it was 172% (inactive).
Consider `Nc1c(Cl)cc2c(c1Br)C(=O)c1ccccc1C2=O`, for which the growth is 103% (inactive) in the assay on SK-MEL-2 melanoma; 60.2% (inactive) in the assay with EKVX NSCLC; 87.3% (inactive) with SN12C renal; 63.2% (inactive) in the assay with UO-31 renal; 73% (inactive) in the assay with ACHN renal; 82.3% (inactive) in the assay on CAKI-1 renal. Moreover, the growth is 110% (inactive) with A498 renal, 96.2% (inactive) in the assay on CCRF-CEM leukemia and 87.8% (inactive) in the assay on MOLT-4 leukemia.
Turning to `CC(C)(C(=O)c1cccnc1)c1cccnc1`, the growth in the assay on SK-MEL-2 melanoma was 101% (inactive) and 99.7% (inactive); in the assay on EKVX NSCLC, 102% (inactive) and 124% (inactive); in the assay with SN12C renal, 96.1% (inactive) and 113% (inactive); with UO-31 renal, 77.5% (inactive) and 93.4% (inactive); in the assay on ACHN renal, 97.3% (inactive) and 111% (inactive); in the assay on CAKI-1 renal, 98.5% (inactive) and 109% (inactive). Moreover, the growth in the assay with A498 renal was 73.3% (inactive) and 130% (inactive); in the assay with CCRF-CEM leukemia it was 91.8% (inactive); in the assay with MOLT-4 leukemia, 96.3% (inactive) and 126% (inactive).
